An excerpt weighted towards active compounds, which were near 12% of everything screened.
Insulin prom inh: TRM-6 insulin promoter activity inhibition; inhibition, % at 2 µM; hit rate 0.9% among 130,000; TRM-6 cells (human fetal islet line), insulin promoter-eGFP reporter, imaging; reporter expression induced with tamoxifen;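 active = inhibition above the mean plus 3 SD, with well images judged a real hit on visual review, cut at about 60% in these data, passing the limit was not always enough; inconclusive = inhibition over the cutoff but images rejected on review; inactive = inhibition not above the cutoff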
Insulin prom up: MIN6 insulin promoter up-regulation; MIN6 insulin promoter-GFP reporter, high-content imaging; stronger effect = higher value; hit rate 0.3% among 190,000; z-score at 5 µM;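 active = z-score above 3 at 5 µM with at least 500 cells counted in the well; inconclusive = wells under 500 cells, flagged as cytotoxic or low count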
KCC2 mod: KCC2 (human) Cl- transport modulation; KCC2 cells, thallium flux FluoZin-2 fluorescence; hit rate 2.2% among 190,000; B-score of Tl+ flux slope (higher = more flux/activation; lower = inhibition) at 10 µM;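 active = thallium flux slope and its plate-corrected score both differing from the plate sample mean at a set confidence after two filtering rounds, in either direction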;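 note: slope of fluorescence scaled to starting intensity during 10 to 20 s after thallium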
L major viab: Leishmania major promastigote growth inhibition | Leishmania major promastigotes, resazurin fluorescence viability | inhibition, % at 10 µM | hit rate 9% among 200,000 | AID 1063; in the data active = inhibition above about 50%;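 note: promastigotes grown with compound for 44 hours at 28 °C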
ROMK mod: modulators of human ROMK potassium channel; Tet-inducible ROMK, thallium flux fluorescence; actives lie on both sides; AID 1918; B-score at 10 µM; hit rate 2% among 130,000; P48048;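 active = signal ratio slope over the read window, or its plate-corrected B-score, at least 3 SD from the plate mean, either direction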;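 note: B-score of the F/F0 ratio slope over 7 to 12 s after thallium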
Target sequence (P48048 whole entry, looked up): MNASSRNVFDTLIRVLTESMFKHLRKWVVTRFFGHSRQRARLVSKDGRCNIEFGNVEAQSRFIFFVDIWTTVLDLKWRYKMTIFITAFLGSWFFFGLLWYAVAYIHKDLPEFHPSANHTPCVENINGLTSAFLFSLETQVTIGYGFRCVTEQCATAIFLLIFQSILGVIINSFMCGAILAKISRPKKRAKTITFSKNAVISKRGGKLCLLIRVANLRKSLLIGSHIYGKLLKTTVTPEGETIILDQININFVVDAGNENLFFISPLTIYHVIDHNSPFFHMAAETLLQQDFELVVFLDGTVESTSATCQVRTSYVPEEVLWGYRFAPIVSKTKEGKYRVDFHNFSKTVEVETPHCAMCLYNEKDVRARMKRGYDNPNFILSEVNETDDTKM
WT yeast gro inh: growth inhibition of WT yeast, mitochondrial fusion screen. mitochondrial fusion phenotypic screen, WT strain. inhibition, % at 10 µM. hit rate 2.1% among 190,000; in the data active = inhibition above about 58%; tested in S. cerevisiae
KCC2 secondary: confirmation of human KCC2 transport modulators | shares compounds with KCC2 mod | HEK293-KCC2, thallium flux, FluoZin2 fluorescence; stronger effect = higher value | normalised thallium flux (F/F0 slope) at 10 µM | hit rate 15% among 3,700 | AID 1713;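 active = thallium flux slope above the same plate's solvent-only control mean plus 3 SD; inconclusive = the two replicate wells disagree; inactive = no significant difference from solvent-only control wells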
KCC2 bumet counter: bumetanide-insensitive thallium flux in KCC2 cells with ouabain, counter-screen; shares compounds with KCC2 mod; HEK293-KCC2 + bumetanide/ouabain, thallium flux FluoZin2; stronger effect = higher value; normalized thallium flux at 10 µM; hit rate 49% among 3,700;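 active = thallium entry rate above the same plate's blocked-transporter control wells by more than 3 SD; inconclusive = the two repeat wells disagree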;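 note: raw slope of fluorescence over initial fluorescence between 10 and 20 s after thallium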
KCC2 sec2: confirmation of human KCC2 transport modulators; normalized thallium flux at 10 µM; shares compounds with KCC2 mod; hit rate 23% among 3,700; HEK293-KCC2, thallium flux FluoZin2 fluorescence; actives lie on both sides; F/F0 rise rate, 10–20 s post-thallium; AID 1715;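 active = thallium flux slope more than 3 SD above or below the plate's solvent-only control mean, mostly below; inconclusive = the two repeat wells disagreed; inactive = no significant shift from solvent-only controls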;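 note: raw slope with 0.1% DMSO as baseline and bumetanide as block control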
HEK293 Tl flux: parental HEK flux effect, counter-screen; shares compounds with KCC2 mod; HEK293 parental cells, thallium flux FluoZin2, ouabain; baseline-ratio fluorescence slope, 10–20 s after thallium; thallium flux rate (normalised fluorescence) at 10 µM; hit rate 46% among 3,700; AID 1716;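 active = thallium flux rate significantly above the same plate's solvent-only control wells, beyond their mean plus 3 SD; inconclusive = the two replicate wells gave conflicting results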
KCC2 ouabain: confirmation of human KCC2 modulators with ouabain; shares compounds with KCC2 mod; HEK293-KCC2, thallium flux FluoZin2 fluorescence; bidirectional: low = inhibitor, high = activator; raw Tl+ flux slope (below DMSO = inhibition, above = activation) at 10 µM; hit rate 48% among 3,700;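 active = thallium flux slope beyond 3 SD from same-plate DMSO control mean in most replicates, usually higher, sometimes lower; inconclusive = repeat tests gave conflicting results; inactive = no significant difference from controls in most replicates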;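 note: slope of initial-normalized fluorescence between seconds 10 and 20 after thallium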
HEK counter2: acts in parental HEK cells, second KCC2 counter-screen; shares compounds with KCC2 mod; AID 1718; thallium flux slope at 10 µM; hit rate 33% among 3,700; HEK293 parental, thallium flux FluoZin-2 fluorescence slope;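 active = thallium flux slope above the same plate's solvent-control mean plus 3 SD in both duplicate wells; inconclusive = duplicate wells that disagreed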;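 note: run without ouabain in cells lacking the KCC2 cotransporter; slope of fluorescence scaled to its starting value between 10 and 20 s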
An asterisk follows results filed as active; ? = inconclusive; · = no result given.

SMILES	Insulin prom inh	Insulin prom up	KCC2 mod	L major viab	ROMK mod	WT yeast gro inh	KCC2 secondary	KCC2 bumet counter	KCC2 sec2	HEK293 Tl flux	KCC2 ouabain	HEK counter2
CCCN(CC(=O)Nc1ccc(C(N)=O)cc1)CC(=O)Nc1ccc(Cl)cc1Cl	·	0.76	-0.49	-3	·	2	·	·	·	·	·	·
CCc1cc2ccc(OC)cc2nc1SCC(=O)N1CCN(C(=O)c2ccco2)CC1	·	-0.62	-4.1*	·	·	·	0.0057	0.0039	0.024*	0.0052*	0.012*	0.0084*
CN(C)S(=O)(=O)N1CCC(CO)(CCc2ccccc2)CC1	·	0.26	-0.017	-5	0.1	-7	·	·	·	·	·	·
C/C(=N\NC(=S)NC(C)C)c1ccccc1OC(F)F	-100	-1.7	6*	0	-0.052	53	0.0062	0.0097*	0.033	0.012*	0.022	0.015*
Cc1ccc(C2(CC(=O)N3CCCC3)CCOC(C(C)C)C2)cc1 (stereo not given)	-69	0.36	-0.51	13	-0.29	7	·	·	·	·	·	·
COCCNC(=O)C(C)OC(=O)c1nsc(Cl)c1Cl (stereo not given)	-50	0.59	·	-5	·	-13	·	·	·	·	·	·
COCNc1nc(OCC#N)nc(N(C)C)n1	·	·	7.6*	-3	0.38	5	0.0069	0.0052	0.03	0.0084	0.019	0.012
Cc1[nH][nH]c(=O)c1C(c1ccc(-c2ccc(F)cc2)o1)c1c(C)[nH][nH]c1=O	·	0.22	-5.2*	99*	-1.8	21	0.017	0.0046	0.025*	0.0074	0.013	0.011
COc1cc(C(=O)Oc2ccccc2/C=N/NC(=O)c2ccc(C)c(Cl)c2)cc(OC)c1OC	·	-5.2	0.52	7	·	3	·	·	·	·	·	·
O=C(COC(=O)CCCSc1nc2ccccc2[nH]1)NC(=O)NC1CCCC1	41	0.16	-0.9	45	·	-5	0.0092	0.0053	0.033	?	0.02	0.01
COc1ccc(O[C@H]2C=C[C@@H](c3ccccc3)O[C@@H]2CO/N=C(\C)CCN2CCc3nc(-c4ccccc4)c(-c4ccccc4)cc3C2)cc1	-10	-0.73	-0.059	7	-2.6	6	·	·	·	·	·	·
O=C(CSc1nnnn1-c1ccccc1)Nc1nsc(-c2ccccc2)n1	19	0.62	-6.3*	6	·	10	0.017	0.0049	0.024*	0.0076	0.014	0.01
CCOC(=O)c1sc2nc(NC(=O)C3CC3)sc2c1C	·	0.43	0.47	2	·	1	·	·	·	·	·	·
COC(=O)c1cc(NS(=O)(=O)c2ccc(N3CCCCCC3)c([N+](=O)[O-])c2)cc(C(=O)OC)c1	8	0.32	1.1	30	0.26	-5	·	·	·	·	·	·
C=C(C)c1cccc(C(C)(C)NC(=O)N2CCC(C(N)=O)CC2)c1	14	-0.45	-3.2*	-4	0.017	3	0.0066	?	0.034	0.0081	0.019	0.012
O=C(NC(=S)NCC1CCCO1)c1ccccc1Br (stereo not given)	-13	-0.21	2.5	-7	-0.93	-14	·	·	·	·	·	·
Cc1ccc(CSCCNC(=O)c2ccc(C)cc2)cc1	-20	·	-3.8*	1	-0.9	-15	0.0066	0.0047	0.024*	0.0077	0.016*	0.01
O=C(CCc1ccccc1)NC(=S)Nc1cccc(Br)c1	26	-1.2	4.8*	34	0.91	59*	0.0082	0.011*	0.029	0.0086*	?	0.0096
CC(C)COc1nc2ccccc2nc1C(C#N)C(=O)NC1CCCCC1 (stereo not given)	14	-0.07	·	-7	-0.91	5	0.0093	0.0058	0.03	0.0073	0.018	0.012
